Data: PubChem BioAssay (Tox21)
Several values for one entry are separate records, joined by “and”; a condition that tells them apart may be missing. Equal values may be shown once. Inconclusive results are not listed. Entries that show only a call come without a potency. Some compounds were tested as several samples or in several runs, with calls that do not always agree. Activity calls are given as the source filed them. Unless noted, calls follow the shape of the dose curve; as a rule, active = well fitted curve in the direction sought with a large enough effect in the repeat runs; inconclusive = weak or mixed curves; inactive = no such curve, though single readings can be large; an effect the other way counts as inactive or inconclusive.

How the values were obtained:
[1] = qHTS assay for small molecules that induce genotoxicity in human embryonic kidney cells expressing luciferase-tagged ATAD5 (AID 651632); also: nearly all actives have a fitted effect of over 15% in size; also: potency is read from the fitted curve at half-maximal effect
Procedure, shortened: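 ATAD5-luc HEK293T, 2,000 cells/well; cpd or DMSO pin-transferred; 16 hr, 37C/5% CO2; Amplite 30 min RT; luminescence.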

[2] = qHTS assay for small molecule agonists of the p53 signaling pathway - cell viability (AID 651633; calls by dose curve; also: nearly all actives have a fitted effect of over 30% in size; also: potency is read from the fitted curve at half-maximal effect)
Procedure, shortened: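 p53RE-bla cells, seeded at 4,000 per well and rested 5 h at 37 C/5% CO2, received compounds in DMSO for 16 h at 37 C. CellTiter-Glo was then added, and luminescence was read after 30 min at room temperature to gauge cytotoxicity.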

[3] = qHTS assay for small molecules that induce genotoxicity in human embryonic kidney cells expressing luciferase-tagged ATAD5 - cell viability (AID 651634; calls by dose curve; also: nearly all actives have a fitted effect of over 25% in size; also: potency is read from the fitted curve at half-maximal effect)
Procedure, shortened: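 Fluorescence from CellTiter-Fluor, reporting protease activity within live cells, served as the viability read-out. HEK293T cells carrying luciferase-tagged ATAD5 had been treated with compound for 15.5 hr at 37C.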

[4] = qHTS assay for small molecule disruptors of the mitochondrial membrane potential - cell viability (AID 720634; calls by dose curve; also: nearly all actives have a fitted effect of over 20% in size; also: potency is read from the fitted curve at half-maximal effect)
Procedure, shortened: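 Cells: HepG2, 2,000/well, attached overnight. Compound 1 hr, 37 C/5% CO2. +m-MPI dye, +CellTiter-Glo 30 min RT. Readout: luminescence (ATP).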

[5] = qHTS assay for small molecule disruptors of the mitochondrial membrane potential (AID 720635); also: potency is read from the fitted curve at half-maximal effect
Procedure, shortened: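 HepG2 cells (2,000/well) attached overnight at 37C, then took compound for 1 hr at 37C, 5% CO2. Mito-MPS dye was added for 30 min; fluorescence was read at 490/535 nm (monomers) and 540/590 nm (aggregates).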

[6] = qHTS assay to test for compound auto fluorescence at 590 nm (red) in HepG2 cells (AID 720674)
Procedure, shortened: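 Compound auto-fluorescence is scored relative to Rose Bengal sodium, measured at 540/590 nm in live HepG2 cultures after 1 hr compound contact (37 C, 5% CO2).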

[7] = qHTS assay to test for compound auto fluorescence at 535 nm (green) in HepG2 cells (AID 720675)
[8] = qHTS assay to test for compound auto fluorescence at 460 nm (blue) in HEK293 cells (AID 720678)
Procedure, shortened: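 After cell attachment (4-5 hr, 37C), compounds were pinned onto HEK293 monolayers in 10% dialyzed FBS medium. The blue channel (405/460 nm) was read following overnight culture. Equivalency was calculated against triamterene.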

[9] = qHTS assay to test for compound auto fluorescence at 590 nm (red) in HEK293 cells (AID 720679)
Procedure, shortened: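 Plates of HEK293 cells (10% dialyzed FBS) are treated with 23 nL compound or DMSO vehicle after a 4-5 hr attachment period, incubated overnight at 37C, and read for red fluorescence at 540/590nm.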

[10] = qHTS assay to test for compound auto fluorescence at 535 nm (green) in HEK293 cells (AID 720680)
[11] = qHTS assay to test for compound auto fluorescence at 460 nm (blue) in HEK293 cell free culture (AID 720681)
Procedure, shortened: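 Test compounds were pinned into cell-free culture medium (DMEM with 10% FBS) and fluorescence was read directly at Ex/Em 405/460 nm. Signals were expressed as fluorescence equivalents of triamterene, with DMSO vehicle as control.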

[12] = qHTS assay to test for compound auto fluorescence at 535 nm (green) in HEK293 cell free culture (AID 720682)
Procedure, shortened: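 Intrinsic compound fluorescence is measured in culture medium containing 10% FBS, with excitation at 485 nm and detection at 535 nm, referenced to fluorescein.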

[13] = qHTS assay to test for compound auto fluorescence at 590 nm (red) in HEK293 cell free culture (AID 720683)
Procedure, shortened: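 Tox21 10K library compounds were pinned into cell-free DMEM with 10% FBS and fluorescence was read at excitation 540 nm. Activity is expressed as Rose Bengal sodium equivalency.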

[14] = qHTS assay to test for compound auto fluorescence at 590 nm (red) in HepG2 cell free culture (AID 720684)
Procedure, shortened: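 Measured in medium alone (MEM containing 10% FBS) following pintool addition of compound; emission at 590 nm with 540 nm excitation, referenced to Rose Bengal sodium.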

[15] = qHTS assay to test for compound auto fluorescence at 460 nm (blue) in HepG2 cell free culture (AID 720685)
Procedure, shortened: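 Compound (23 nL) or DMSO pinned into cell-free MEM with 10% FBS; blue fluorescence read at 405/460 nm excitation/emission, expressed as auto-fluorescence equivalency to triamterene.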

[16] = qHTS assay to test for compound auto fluorescence at 535 nm (green) in HepG2 cell free culture (AID 720686)
[17] = qHTS assay to test for compound auto fluorescence at 460 nm (blue) in HepG2 cells (AID 720687)
Procedure, shortened: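 Cells (2,000/well in MEM with 10% FBS) attached overnight at 37 C, then were exposed to compound or DMSO for 1 hr at 37 C, 5% CO2. Fluorescence read at Ex/Em 405/460 nm, expressed as triamterene-equivalent signal.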

[18] = molecular target: Glucocorticoid receptor (Homo sapiens) (UniProt P04150); assay: qHTS assay to identify small molecule antagonists of the glucocorticoid receptor (GR) signaling pathway (AID 720692; active = well fitted inhibition curve with a large enough effect in the signal ratio in the repeat runs, not every such curve was filed as active; the % refers to the signal ratio)
Chain of Glucocorticoid receptor (Homo sapiens) (P04150 whole entry, looked up): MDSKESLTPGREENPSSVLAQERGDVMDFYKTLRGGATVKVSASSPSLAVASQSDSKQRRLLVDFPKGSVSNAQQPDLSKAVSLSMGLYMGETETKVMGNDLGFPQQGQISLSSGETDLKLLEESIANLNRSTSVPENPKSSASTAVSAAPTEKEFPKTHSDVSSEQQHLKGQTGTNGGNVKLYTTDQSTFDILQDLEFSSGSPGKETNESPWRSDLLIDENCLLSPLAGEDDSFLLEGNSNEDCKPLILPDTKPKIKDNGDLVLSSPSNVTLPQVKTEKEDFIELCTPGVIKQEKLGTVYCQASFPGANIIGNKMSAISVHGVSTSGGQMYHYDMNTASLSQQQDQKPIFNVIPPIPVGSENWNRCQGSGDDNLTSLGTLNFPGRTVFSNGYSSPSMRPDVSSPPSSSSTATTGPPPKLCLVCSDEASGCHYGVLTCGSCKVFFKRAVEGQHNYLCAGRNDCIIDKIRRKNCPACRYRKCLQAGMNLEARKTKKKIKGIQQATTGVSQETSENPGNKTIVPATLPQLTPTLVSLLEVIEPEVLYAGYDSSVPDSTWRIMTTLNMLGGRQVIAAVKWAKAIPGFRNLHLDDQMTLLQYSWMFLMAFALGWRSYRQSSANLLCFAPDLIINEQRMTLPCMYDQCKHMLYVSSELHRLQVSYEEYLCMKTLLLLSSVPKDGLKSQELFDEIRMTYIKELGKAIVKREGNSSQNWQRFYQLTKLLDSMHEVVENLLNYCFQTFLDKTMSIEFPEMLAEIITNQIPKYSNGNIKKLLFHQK
Procedure, shortened: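 HeLa GR-bla cells; cmpd + dex 5 nM final, 18 h 37 C; LiveBLAzer B/G FRET substrate 2 h RT; fluorescence intensity read. Antagonist mode, qHTS.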

[19] = molecular target: Glucocorticoid receptor (Homo sapiens) (UniProt P04150); assay: qHTS assay to identify small molecule agonists of the glucocorticoid receptor (GR) signaling pathway (AID 720691; active = well fitted activation curve with a large enough effect in the signal ratio in the repeat runs, not every such curve was filed as active; the % refers to the signal ratio)
Procedure, shortened: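 Fluorescence intensity from LiveBLAzer B/G FRET substrate (2 h, room temperature) reports beta-lactamase expression driven by the glucocorticoid response element in GR-bla HeLa cells after 18 h compound exposure at 37 C.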

Row | Compound | Potency [1] | Potency [2] | Potency [3] | Potency [4] | Potency [5] | outcome [6] | outcome [7] | outcome [8] | outcome [9] | outcome [10] | outcome [11] | outcome [12] | outcome [13] | outcome [14] | outcome [15] | outcome [16] | outcome [17] | Potency [18] | outcome [19]
1 | O=C(C(Cl)(Cl)Cl)C(Cl)(Cl)Cl | inactive | inactive | inactive | inactive | inactive | inactive | inactive | inactive | inactive | inactive | inactive | inactive | inactive | inactive | inactive | inactive | inactive | inactive | 
2 | CCC(Cl)CCl (stereo not given) | inactive | inactive | inactive | inactive |  | inactive | inactive | inactive | inactive | inactive | inactive | inactive | inactive | inactive | inactive | inactive | inactive |  | 
3 | C[C@H]1CNCCc2ccc(Cl)cc21 | inactive | inactive | inactive | inactive | inactive | inactive | inactive | inactive | inactive |  | inactive | inactive | inactive | inactive | inactive |  | inactive | inactive | inactive
4 | C(=NC1CCCCC1)=NC1CCCCC1 | inactive | 30.8 µM (active) and 17.2 µM (active) | 30.8 µM (active) and 43.3 µM (active) | 5.48 µM (active) | 138 nM (active) and 217 nM (active) |  | inactive | inactive | inactive | inactive | inactive | inactive | inactive | inactive | inactive | inactive | inactive |  | 
5 | COc1nn(C(=O)NS(=O)(=O)c2ccccc2OC(F)(F)F)c(=O)n1C | inactive | inactive | inactive | inactive | inactive |  | inactive | inactive | inactive | inactive |  | inactive | inactive | inactive | inactive | inactive | inactive | inactive | 
6 | C=CC[C@]1(O)CC[C@H]2[C@@H]3CCC4=CC(=O)CCC4=C3C=C[C@@]21C | inactive | inactive | inactive | inactive | inactive |  | inactive | inactive | inactive |  | inactive | inactive | inactive | inactive | inactive | inactive |  |  | 
7 | O=C(CCl)c1ccc(Cl)cc1Cl | 18.8 µM (active) and 43.3 µM (active) | 5.96 µM (active) and 9.69 µM (active) and inactive | inactive | inactive | inactive and 17.1 µM (active) | inactive | inactive | inactive | inactive | inactive |  | inactive | inactive | inactive | inactive |  | inactive |  | inactive
8 | O=S(=O)(O)C(F)(F)C(F)(F)C(F)(F)C(F)(F)F | inactive | inactive | inactive | inactive |  | inactive | inactive | inactive | inactive | inactive |  | inactive | inactive | inactive | inactive | inactive | inactive |  | 
9 | CCOC(=O)COc1cc(-c2nn(C)c(OC(F)F)c2Cl)c(F)cc1Cl | inactive | inactive | inactive | inactive |  | inactive | inactive | inactive | inactive |  | inactive | inactive | inactive | inactive | inactive | inactive | inactive |  | inactive
10 | CC(C)N(CCC(C(N)=O)(c1ccccc1)c1ccccn1)C(C)C (stereo not given) | inactive | inactive | inactive | inactive | inactive | inactive | inactive | inactive | inactive | inactive | inactive | inactive | inactive | inactive | inactive | inactive | inactive |  | 
11 | O=C(Nc1ccccc1)Nc1cnns1 | inactive | inactive | inactive | inactive | 3.06 µM (active) | inactive | inactive | inactive | inactive | inactive |  | inactive | inactive | inactive | inactive | inactive | inactive |  | 
12 | Clc1cc(Cl)c(Cl)c(Cl)c1 | inactive | inactive | inactive | inactive | inactive |  | inactive | inactive | inactive | inactive | inactive | inactive | inactive | inactive | inactive | inactive | inactive |  | 
13 | C[C@@H]1CC[C@H]2[C@@H](C)C(=O)O[C@@H]3O[C@@]4(C)CC[C@@H]1[C@]32OO4 | inactive | inactive | 1.06 µM (active) | inactive | inactive | inactive | inactive | inactive | inactive | inactive |  | inactive | inactive | inactive | inactive |  | inactive |  | inactive
14 | O=S(=O)(Cl)c1ccccc1 | inactive | inactive | inactive | inactive | inactive | inactive | inactive | inactive | inactive | inactive | inactive | inactive | inactive | inactive | inactive |  | inactive |  | 
